Measured values: the supplement of paper PMC9477273

What follows are compounds tested on DRIVER-selected RNA biosensor (aptazyme) pool (assay: maximum fold change of ribozyme cleavage across biosensor pool versus no-compound control; higher = stronger biosensor response (ligand inhibits cleavage)). Conditions: 10 µM.
Method in brief: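 Values are the maximum fold change of cleavage over all biosensors in a CleaveSeq assay, defined as the cleaved:uncleaved read-fraction ratio against a no-compound condition after correction with reference sequences. The 1,730 array-resynthesized ribozyme biosensors were T7-transcribed for 15–30 min at 37°C with 9 mM rNTPs and a single compound at 10 µM final, then reverse-transcribed at 50°C. Read counts came from Illumina sequencing of PCR-barcoded cleaved and uncleaved products.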

Row | Structure (SMILES) | maximum fold change
1 | O=C(Cn1ncn2nc(-c3cccs3)cc2c1=O)N1CCN(c2ccccn2)CC1 | 3.03
2 | CCOc1ccc(CCNC(=O)Cn2ccc3cc(S(=O)(=O)N4CCCC4)ccc32)cc1 | 3.07
3 | CC1=C(C(=O)NCCC2=CCCCC2)C2(CCC(C)CC2)OC1=O (stereo not given) | 2.79
4 | O=C(NCc1cccc(Cl)c1)c1cnc2ccccn2c1=O | 7.03
5 | Cc1ccc2[nH]c(=O)c3cc(C(=O)NCCCN(C)Cc4ccccc4)sc3c2c1 | 7.38
6 | COc1cc(C(=O)N(Cc2ccccc2F)C2CCS(=O)(=O)C2)cc(OC)c1OC (stereo not given) | 2.18
7 | O=C(Cn1ccc2cc(S(=O)(=O)N3CCCC3)ccc21)NC1CC1 | 2.36
8 | CC1=[N+](CCCS(=O)(=O)O)SC2C=CC(Cl)=CC12 (stereo not given) | 1.77
9 | Cc1cc(C)cc(-n2c(C)cc(/C=C3\C(=N)N4N=C(N5CCOCC5)SC4=NC3=O)c2C)c1 | 4.19
10 | COCCNC(=S)NCc1ccc2[nH]c(C)cc2c1 | 2.32
11 | NC(=O)c1nc2n(c1N)CCCCC2 | 2.43
12 | Cc1c(C(=O)NC2CCCCCC2)sc2ncnc(N3CCCCC3C)c12 (stereo not given) | 2.58
13 | Cc1ccc(C(=O)N(Cc2ccccc2)c2ccccn2)cc1 | 2.65
14 | CN(CCCNC(=O)c1ccc(CS(=O)(=O)Cc2cccc(Cl)c2)o1)C1CCCCC1 | 1.94
15 | CC1=C(c2ccc(C)cc2)S(=O)(=O)N=C1NCCCN1CCc2ccccc2C1 | 3.69
16 | Cc1c(CNC2CCCc3ccccc32)c(C(=O)O)c(C)n1Cc1ccc(F)cc1 (stereo not given) | 2.39
17 | O=c1c2cccnc2n(Cc2ccc(Cl)cc2)c(=O)n1CCc1ccccc1 | 2.13
18 | COc1ccc(-c2c(C)nn3c(N)c(C#N)cnc23)cc1OC | 4.07
19 | c1cncc(-c2nc3cc(Oc4ccc5[nH]c(-c6cccnc6)nc5c4)ccc3[nH]2)c1 | 12.5
20 | CC1(C)CC(=O)C(=Cc2c[nH]c3ccccc23)C(=O)C1 | 2.44
21 | Cc1nc(NC(=N)NC(=O)CCN2C(=O)c3ccccc3C2=O)nc2ccccc12 | 8.2
22 | O=C(NCC(=O)N1CCOCC1)c1ccccc1 | 1.78
23 | Cc1ccccc1-c1nnc(SCC(=O)N2CCC(C)CC2)o1 | 1.91
24 | COc1ccc(Br)cc1CNCc1sc(C(=O)O)cc1C | 3.28
25 | Cc1oc2ncn3nc(-c4ccc(F)cc4)nc3c2c1C | 10.5
26 | CCc1nc2ccc(C(=O)NCCc3ccco3)cc2nc1CC | 2.69
27 | CC(C)COc1ccc(-c2nn(-c3ccccc3)cc2CO)cc1 | 3.19
28 | CCOC(=O)c1ccc(S(=O)(=O)N2CCOCC2)cc1 | 1.53
29 | Cc1cc(NC(=O)CSc2nnc(-c3ccc(C)c(C)c3)o2)no1 | 2.25
30 | Cc1cc2cc(CNC(=O)C3CCCC3)ccc2[nH]1 | 5.24
